According to PubChem BioAssay (NCATS):
Results filed as inconclusive are left out. Active and inactive are the calls of the source. Unless noted, calls come from the whole dose curve; as a rule, active = well fitted curve in the direction sought with a large enough effect; inconclusive = small, poorly fitted or top-dose-only effect, or another doubt; inactive = no such curve, though single readings can be large; an effect the other way counts as inactive or inconclusive.

Assays:
[1] = qHTS assay for measurement of the activity of small molecule inhibitors on Zika virus induced Caspase-3 activity in human iPSC derived neural progenitor cells (hNPCs) (AID 1224857); note: nearly all actives have a fitted effect of over 65% in size
Outline: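 After overnight (16–20 h) culture at 350 cells/well, hNPCs get compound, then ZIKV 2 FFU/cell one hour later. Six hours on, Caspase-Glo 3/7 is added and luminescence measured.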

[2] = qHTS assay for measurement of the activity of small molecule inhibitors on Zika virus induced Caspase-3 activity in human astrocytoma cells (AID 1224859)
Outline: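 Inhibition of Zika-induced caspase-3/7 activity: SNB-19 cells, 1 h compound pretreatment, ZIKV 2 FFU/cell for 6 h at 37 C, Caspase-Glo luminescence read-out.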

[3] = qHTS assay to identify small molecule inhibitors of chordoma cells - UCH-1 (AID 1259355); note: nearly all actives have a fitted effect of over 55% in size
Outline: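 800 cells/well, overnight attach; compounds pinned at 15 concs, then auranofin/camptothecin/doxorubicin/rubitecan/topotecan combo added; 48hr 37 C, 5% CO2; CellTiter-Glo, 30min RT, luminescence.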

[4] = qHTS assay to identify small molecule inhibitors of chordoma cells - UCH-2 (AID 1259356)
[5] = P-glycoprotein substrates identified in KB-8-5-11 adenocarcinoma cell line, qHTS therapeutic library screen (AID 1346987); settings: outcome: dose series up to 44.5 µM; note: nearly all actives have a fitted effect of over 65% in size
Outline: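 Compounds are pinned in dose-response onto KB-8-5-11 cells (500 cells/well, colchicine-free medium) and left 72 h at 37 degree C. CellTiter-Glo luminescence then yields AC50 values.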

[6] = NS1 protein of Zika virus - qHTS assay to identify small molecule inhibitors in human HEK 293 cells (AID 1347053); note: nearly all actives have a fitted effect of over 55% in size
Outline: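 TR-FRET signal from two anti-ZIKV NS1 antibodies quantified NS1 in HEK 293 cells 24 h after MR766 infection at MOI = 0.5; compounds were added 1 h before virus. Uninfected cells and infected cells defined the NS1 normalization range.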

[7] = qHTS of pediatric cancer cell lines to identify multiple opportunities for drug repurposing: Primary screen for TC32 cells (AID 1347089); note: nearly all actives have a fitted effect of over 60% in size
Outline: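 TC32 cells, 500-1,000/well in growth medium, compound-treated 48 h at 37 °C; viability from CellTiter-Glo luminescence. Primary screen: MIPE 11-point (0.78 nM–46 µM final), NPC 8-point (0.59 nM–46 µM final); confirmatory at 11-point dilutions.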

[8] = qHTS of pediatric cancer cell lines to identify multiple opportunities for drug repurposing: Primary screen for DAOY cells (AID 1347090); note: nearly all actives have a fitted effect of over 55% in size
Outline: (§1)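 Cell viability, CellTiter-Glo luminescence; 500-1,000 cells/well, 8- or 11-point titration, 48 h compound exposure at 37 degrees C, 5% CO2. Controls: DMSO neutral, bortezomib 2.3 µM final as positive.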

[9] = qHTS of pediatric cancer cell lines to identify multiple opportunities for drug repurposing: Primary screen for A673 cells (AID 1347092); note: nearly all actives have a fitted effect of over 45% in size
Outline: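 A673 cells (500-1,000 cells/well) were treated 48 hours at 37 degrees C with compounds at 11-point (0.78 nM to 46 µM) or 8-point (0.59 nM to 46 µM) dilutions. Viability read by CellTiter-Glo luminescence; concentration-response curves fitted.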

[10] = qHTS of pediatric cancer cell lines to identify multiple opportunities for drug repurposing: Primary screen for SK-N-MC cells (AID 1347093)
Outline: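 Metabolically active cells were quantified by ATP-dependent luminescence (CellTiter-Glo, 15 min at room temperature) following 48 h treatment. Cells had been plated at 500-1,000 per well and settled for 5 h beforehand.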

[11] = qHTS of pediatric cancer cell lines to identify multiple opportunities for drug repurposing: Primary screen for BT-37 cells (AID 1347094)
Outline: (§2)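 Viability was measured as metabolically active cells after 48 hours of treatment, read by CellTiter-Glo luminescence. Compounds were tested at multiple final concentrations, giving concentration-response curves.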

[12] = qHTS of pediatric cancer cell lines to identify multiple opportunities for drug repurposing: Primary screen for NB-EBc1 cells (AID 1347095)
Outline: as §2

[13] = qHTS of pediatric cancer cell lines to identify multiple opportunities for drug repurposing: Primary screen for U-2 OS cells (AID 1347096); note: nearly all actives have a fitted effect of over 50% in size
Outline: (§3)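 Cells (500-1,000/well) rested 5 h, then received compounds for 48 h; metabolically active cells were measured by CellTiter-Glo luminescence. Final concentrations spanned up to 46 µM (MIPE, 11-point) or 0.59 nM-46 µM (NPC, 8-point) in primary screens, 11-point in follow-ups.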

[14] = qHTS of pediatric cancer cell lines to identify multiple opportunities for drug repurposing: Primary screen for Saos-2 cells (AID 1347097); note: nearly all actives have a fitted effect of over 40% in size
Outline: as §2

[15] = qHTS of pediatric cancer cell lines to identify multiple opportunities for drug repurposing: Primary screen for SK-N-SH cells (AID 1347098); note: nearly all actives have a fitted effect of over 65% in size
Outline: as §3

[16] = qHTS of pediatric cancer cell lines to identify multiple opportunities for drug repurposing: Primary screen for LAN-5 cells (AID 1347100)
Outline: as §3

[17] = qHTS of pediatric cancer cell lines to identify multiple opportunities for drug repurposing: Primary screen for NB1643 cells (AID 1347099); note: nearly all actives have a fitted effect of over 50% in size
Outline: as §2

[18] = qHTS of pediatric cancer cell lines to identify multiple opportunities for drug repurposing: Primary screen for SJ-GBM2 cells (AID 1347091)
Outline: as §1

[19] = qHTS profiling of the MIPE4 collection as inhibitors of Plasmodium falciparum (HB3) proliferation (AID 743347; call rule not given here); settings: P. falciparum HB3 in erythrocytes, SYBR Green DNA, 72 h; at 9.64 µM (top of the series) unless noted
Outline: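 Parasite DNA was quantified by SYBR Green I fluorescence (ex 485, em 535 nm) after overnight lysis in saponin/Triton buffer at room temperature. Cultures at 0.3% parasitemia and 2.5% hematocrit were first exposed to compound for 72 h at 37 C; signals were normalised to artemisinin (0.29 uM) and vehicle wells.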

Cc1ccc(S(=O)(=O)NC(=O)NC2CCCCCCC2)cc1
inactive: outcome [1] | outcome [2] | outcome [3] | outcome [4] | outcome [5] | outcome [6] | outcome [7] | outcome [8] | outcome [9] | Potency [10] | outcome [11] | outcome [12] | outcome [13] | outcome [14] | outcome [15] | outcome [16]

CC(C)=CCC/C(C)=C/CO
inactive: outcome [1] | outcome [2] | outcome [3] | outcome [4] | outcome [5] | outcome [6] | outcome [7] | outcome [8] | outcome [9] | Potency [10] | outcome [11] | outcome [12] | outcome [13] | outcome [14] | outcome [15] | Potency [17] | outcome [16]

Cc1c(I)c(=O)n(-c2ccccc2)n1C
inactive: outcome [1] | outcome [2] | outcome [3] | outcome [4] | outcome [5] | outcome [6] | outcome [7] | outcome [8] | outcome [9] | Potency [10] | outcome [11] | outcome [12] | outcome [13] | outcome [14] | outcome [15] | Potency [17] | outcome [16]

CCN(CC)CC1CCCCN1CC(=O)N1c2ccccc2C(=O)Nc2cccnc21 (stereo not given)
inactive: outcome [1] | outcome [2] | outcome [3] | outcome [4] | outcome [5] | outcome [6] | outcome [7] | outcome [8] | outcome [9] | Potency [10] | outcome [11] | outcome [12] | outcome [13] | outcome [14] | Potency [17] | outcome [16]

CCCCCCCCCCCCCCCCC(C(=O)O)C(O)(CC(=O)O)C(=O)O (stereo not given)
inactive: outcome [1] | outcome [2] | outcome [3] | outcome [4] | outcome [5] | outcome [6] | outcome [7] | outcome [8] | outcome [9] | Potency [10] | outcome [11] | outcome [13] | outcome [14] | outcome [15] | Potency [17] | outcome [16]

O=C(CN1CCNCC1)NC1CCCCC1
inactive: outcome [1] | outcome [2] | outcome [3] | outcome [4] | outcome [5] | outcome [6] | outcome [7] | outcome [8] | outcome [9] | Potency [10] | outcome [12] | outcome [13] | outcome [14] | outcome [15] | Potency [17] | outcome [16]

CN1C[C@@H]2C[C@H]1CN2c1cc2c(cc1F)c(=O)c(C(=O)O)cn2C1CC1
inactive: outcome [1] | outcome [2] | outcome [3] | outcome [4] | outcome [6] | outcome [7] | outcome [8] | outcome [18] | outcome [9] | Potency [10] | outcome [11] | outcome [12] | outcome [13] | outcome [14] | outcome [15] | outcome [16]

Nc1c2c(nc3c1CCC3)CCCC2
inactive: outcome [1] | outcome [2] | outcome [3] | outcome [4] | outcome [5] | outcome [6] | outcome [7] | outcome [8] | outcome [9] | Potency [10] | outcome [11] | outcome [12] | outcome [13] | outcome [15] | Potency [17] | outcome [16]

C1CCN2C[C@@H]3C[C@@H](CN4CCCC[C@@H]34)[C@H]2C1
inactive: outcome [1] | outcome [2] | outcome [3] | outcome [4] | outcome [5] | outcome [6] | outcome [7] | outcome [8] | outcome [9] | Potency [10] | outcome [11] | outcome [12] | outcome [13] | outcome [14] | outcome [15] | outcome [16]

O=c1[nH]cnc2nc[nH]c12
inactive: outcome [1] | outcome [2] | outcome [3] | outcome [4] | outcome [5] | outcome [6] | outcome [7] | outcome [8] | outcome [9] | Potency [10] | outcome [11] | outcome [14] | outcome [15] | Potency [17] | outcome [16]

CC[C@]12CCCN3CCc4c(n(c5ccccc45)[C@@](O)(C(=O)OC)C1)[C@@H]32
inactive: outcome [1] | outcome [2] | outcome [3] | outcome [4] | outcome [6] | outcome [7] | outcome [8] | outcome [18] | outcome [9] | Potency [10] | outcome [11] | outcome [12] | outcome [13] | outcome [14] | outcome [15] | Potency [17] | outcome [16]

NC(=O)CC[C@@H](N)C(=O)O
inactive: outcome [1] | outcome [2] | outcome [3] | outcome [4] | outcome [5] | outcome [6] | outcome [7] | outcome [8] | outcome [9] | Potency [10] | outcome [11] | outcome [12] | outcome [13] | outcome [14] | outcome [15] | Potency [17] | outcome [16]

CCCNC(C)(C)COC(=O)c1ccccc1
inactive: outcome [1] | outcome [2] | outcome [3] | outcome [4] | outcome [5] | outcome [6] | outcome [7] | outcome [8] | outcome [9] | outcome [11] | outcome [12] | outcome [13] | outcome [14] | outcome [15] | Potency [17] | outcome [16]

C=CCN1C[C@H](C(=O)N(CCCN(C)C)C(=O)NCC)C[C@@H]2c3cccc4[nH]cc(c34)C[C@H]21
inactive: outcome [1] | outcome [2] | outcome [3] | outcome [4] | outcome [5] | outcome [6] | outcome [7] | outcome [8] | outcome [9] | Potency [10] | outcome [11] | outcome [12] | outcome [14] | outcome [15] | Potency [17] | outcome [16]

Cc1ccc2c(c1)c1c3n2CCNC3CCC1 (stereo not given)
inactive: outcome [1] | outcome [2] | outcome [3] | outcome [4] | outcome [5] | outcome [6] | outcome [8] | outcome [18] | outcome [9] | Potency [10] | outcome [11] | outcome [12] | outcome [13] | outcome [14] | outcome [15] | outcome [16]

Nc1ccc(S(=O)(=O)c2ccc(N)cc2)cc1
100%: growth, % of control [19]
inactive: outcome [1] | outcome [2] | outcome [3] | outcome [5] | outcome [6] | outcome [7] | outcome [8] | outcome [18] | outcome [9] | outcome [11] | outcome [12] | outcome [13] | outcome [14] | outcome [15] | Potency [17] | outcome [16]
